Measurements taken from PubChem BioAssay AID1159580 (chemical genetic matrix, 2015).
The campaign covered roughly 5,500 compounds. About 2,000 (36%) were called active. Another 18% or so got no clear call; they are omitted. No stated cut-off is given here; in the data, active means normalized growth mostly below about 0.91 (no sharp cut-off); inconclusive means no clear call, values can overlap the other calls; inactive means mostly above about 0.92. The list shows a part of the results.

Experiment: chemical genetic growth profiling, strain panel (AID 1159580);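 further: tested at 20 µM; growth read once vehicle control cultures reached saturation at 30 °C; 1 = growth at the plate median or of vehicle wells; lower values mean less growth of the strain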
Settings: growth OD

Measured: normalized growth

Cc1cccc(Nc2ccncc2S(=O)(=O)NC(=O)NC(C)C)c1
inactive: S. cerevisiae deletion strains, locus YAL013W, strain DEP1, hits give low values 1.01 | S. cerevisiae deletion strains, locus YBR021W, strain FUR4, hits give low values 1.02 | S. cerevisiae deletion strains, locus YBR229C, strain ROT2, hits give low values 1.01 | S. cerevisiae deletion strains, locus YCL029C, strain bik1, hits give low values 1.02 | S. cerevisiae deletion strains, locus YDL035C, strain GPR1, hits give low values 1.02 | S. cerevisiae deletion strains, locus YDL074C, strain BRE1, hits give low values 1.01 | S. cerevisiae deletion strains, locus YDL101C, strain DUN1, hits give low values 1.02 | S. cerevisiae deletion strains, locus YDL134C, strain PPH21, hits give low values 1 | S. cerevisiae deletion strains, locus YDL185W, strain tfp1, hits give low values 1.02 | S. cerevisiae deletion strains, locus YDL192W, strain arf1, hits give low values 1.03 | S. cerevisiae deletion strains, locus YDR101C, strain arx1, hits give low values 1.02 | S. cerevisiae deletion strains, locus YDR150W, strain NUM1, hits give low values 1.02 | S. cerevisiae deletion strains, locus YDR162C, strain NBP2, hits give low values 1.01 | S. cerevisiae deletion strains, locus YDR318W, strain mcm21, hits give low values 1.03 | S. cerevisiae deletion strains, locus YDR388W, hits give low values 1.02 | S. cerevisiae deletion strains, locus YDR502C, strain sam2, hits give low values 1.02 | S. cerevisiae deletion strains, locus YEL061C, strain CIN8, hits give low values 1.01 | S. cerevisiae deletion strains, locus YER110C, hits give low values 1.03 | S. cerevisiae deletion strains, locus YER155C, strain BEM2, hits give low values 0.999 | S. cerevisiae deletion strains, locus YER167W, strain BCK2, hits give low values 1.01 | S. cerevisiae deletion strains, locus YGL078C, strain dbp3, hits give low values 1.02 | S. cerevisiae deletion strains, locus YGL086W, strain mad1, hits give low values 1.02 | S. cerevisiae deletion strains, locus YGL248W, strain PDE1, hits give low values 1.01 | S. cerevisiae deletion strains, locus YGR078C, strain PAC10, hits give low values 1.05 | S. cerevisiae deletion strains, locus YGR135W, strain pre9, hits give low values 1.01 | S. cerevisiae deletion strains, locus YGR229C, strain SMI1, hits give low values 1.04 | S. cerevisiae deletion strains, locus YGR252W, strain gcn5, hits give low values 1.08 | S. cerevisiae deletion strains, locus YHR030C, strain SLT2, hits give low values 1.01 | S. cerevisiae deletion strains, locus YHR079C, strain IRE1 (second series), hits give low values 1.01 | S. cerevisiae deletion strains, locus YHR094C, strain hxt1, hits give low values 1.02 | S. cerevisiae deletion strains, locus YHR129C, strain ARP1, hits give low values 1 | S. cerevisiae deletion strains, locus YHR200W, strain rpn10, hits give low values 1.03 | S. cerevisiae deletion strains, locus YIL066C, strain RNR3, hits give low values 1.04 | S. cerevisiae deletion strains, locus YIL125W, strain kgd1, hits give low values 1.01 | S. cerevisiae deletion strains, locus YIR030C, strain dcg1, hits give low values 1.02 | S. cerevisiae deletion strains, locus YJL095W, strain BCK1, hits give low values 1.02 | S. cerevisiae deletion strains, locus YJL134W, strain LCB3, hits give low values 1.01 | S. cerevisiae deletion strains, locus YJL168C, strain set2, hits give low values 1.02 | S. cerevisiae deletion strains, locus YJL187C, strain SWE1 (second series), hits give low values 1.02 | S. cerevisiae deletion strains, locus YJR043C, strain POL32, hits give low values 1.04 | S. cerevisiae deletion strains, locus YJR075W, strain HOC1, hits give low values 1.01 | S. cerevisiae deletion strains, locus YKL009W, strain mrt4, hits give low values 1.01 | S. cerevisiae deletion strains, locus YKL068W, hits give low values 1.01 | S. cerevisiae deletion strains, locus YKL085W, strain MDH1 (second series), hits give low values 0.986 | S. cerevisiae deletion strains, locus YKL085W, strain MDH1, hits give low values 0.986 | S. cerevisiae deletion strains, locus YKL190W, strain CNB1, hits give low values 1.03 | S. cerevisiae deletion strains, locus YKR001C, strain vps1, hits give low values 1.03 | S. cerevisiae deletion strains, locus YLR039C, strain RIC1, hits give low values 1.04 | S. cerevisiae deletion strains, locus YLR058C, strain SHM2, hits give low values 1.01 | S. cerevisiae deletion strains, locus YLR102C, strain apc9, hits give low values 1.02 | S. cerevisiae deletion strains, locus YLR262C, strain YPT6, hits give low values 1.03 | S. cerevisiae deletion strains, locus YLR268W, strain sec22, hits give low values 1.02 | S. cerevisiae deletion strains, locus YLR330W, strain CHS5, hits give low values 1.01 | S. cerevisiae deletion strains, locus YLR342W, strain FKS1 (second series), hits give low values 1.06 | S. cerevisiae deletion strains, locus YLR371W, strain rom2, hits give low values 1.03 | S. cerevisiae deletion strains, locus YLR418C, strain cdc73, hits give low values 1.01 | S. cerevisiae deletion strains, locus YML016C, strain PPZ1, hits give low values 1.01 | S. cerevisiae deletion strains, locus YML032C, strain rad52, hits give low values 1.03 | S. cerevisiae deletion strains, locus YML124C, strain tub3, hits give low values 1.02 | S. cerevisiae deletion strains, locus YMR078C, strain ctf18, hits give low values 1.03 | S. cerevisiae deletion strains, locus YMR223W, strain ubp8, hits give low values 1.03 | S. cerevisiae deletion strains, locus YMR263W, strain SAP30, hits give low values 1.02 | S. cerevisiae deletion strains, locus YMR307W, strain GAS1, hits give low values 1.05 | S. cerevisiae deletion strains, locus YNL067W, strain RPL9B, hits give low values 1.01 | S. cerevisiae deletion strains, locus YNL128W, strain TEP1, hits give low values 1.02 | S. cerevisiae deletion strains, locus YNL153C, strain GIM3, hits give low values 1 | S. cerevisiae deletion strains, locus YNL233W, strain BNI4, hits give low values 1 | S. cerevisiae deletion strains, locus YNL250W, strain rad50, hits give low values 1.02 | S. cerevisiae deletion strains, locus YNL271C, strain bni1, hits give low values 1.02 | S. cerevisiae deletion strains, locus YNL298W, strain CLA4, hits give low values 1.02 | S. cerevisiae deletion strains, locus YNL307C, strain MCK1, hits give low values 1.03 | S. cerevisiae deletion strains, locus YNL322C, strain KRE1, hits give low values 1.02 | S. cerevisiae deletion strains, locus YNR052C, strain pop2, hits give low values 1.03 | S. cerevisiae deletion strains, locus YOL006C, strain TOP1, hits give low values 1 | S. cerevisiae deletion strains, locus YOL012C, strain htz1 0.913 | S. cerevisiae deletion strains, locus YOL147C, strain pex11, hits give low values 1.02 | S. cerevisiae deletion strains, locus YOR061W, strain CKA2, hits give low values 1.01 | S. cerevisiae deletion strains, locus YOR069W, strain VPS5, hits give low values 1 | S. cerevisiae deletion strains, locus YOR136W, strain idh2, hits give low values 1.03 | S. cerevisiae deletion strains, locus YOR144C, strain elg1, hits give low values 1.03 | S. cerevisiae deletion strains, locus YOR184W, strain ser1, hits give low values 1.03 | S. cerevisiae deletion strains, locus YOR316C, strain cot1, hits give low values 1.02 | S. cerevisiae deletion strains, locus YPL055C, strain LGE1, hits give low values 1.04 | S. cerevisiae deletion strains, locus YPL241C, strain CIN2, hits give low values 1.03 | S. cerevisiae deletion strains, locus YPR119W, strain clb2, hits give low values 1.02 | S. cerevisiae deletion strains, locus YPR141C, strain kar3, hits give low values 1.02 | S. cerevisiae deletion strains, locus YPR163C, strain tif3, hits give low values 1.03 | S. cerevisiae deletion strains, locus YPR167C, strain met16, hits give low values 1.01 | S. cerevisiae deletion strains, strain wtn01, hits give low values 1 | S. cerevisiae strains, strain wild type, hits give low values 1.04
